Data on 22 compounds can be found in PubChem BioAssay (NCATS).

Test [1] can be described thus: qHTS Assay for Identification of Small Molecule Inducers of Hypoxia Response (AID 2120; active = well fitted curve in the direction sought with a large enough effect in the signal ratio, with a control signal flat, not every such curve was filed as active; the % refers to the signal ratio; also: potency is read from the fitted curve at half-maximal effect). The essentials: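 HRE-bla ME-180, 2500 cells/well, 0.5% dialyzed FBS medium; cpd titration, 17 h 37 degrees C; CCF4 2.5 h RT; Ex 405, Em 460/530 ratio -> %Activity, AC50.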
Test [2] can be described thus: qHTS Assay for Lipid Storage Modulators (AID 1519; calls by dose curve). As to conditions: Drosophila S3 cells, BODIPY lipid droplet/cell ratio, laser cytometry, cells loaded with oleic acid; for activity change, negative = inhibition: at 57.5 µM (top of the series). The essentials: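 Cells seeded at 5,000 per well were treated with compounds over a concentration series and loaded with oleic acid (400 uM, as added). Lipid droplet fluorescence (488 nm excitation, 500-530 nm channel) was read by laser-scanning cytometry and normalized to 20 uM Triacsin C.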

The target of test [3] is DNA repair nuclease/redox regulator APEX1 (Homo sapiens) (UniProt P27695). The experiment in a line: qHTS Validation Assay for Inhibitors of the Human Apurinic/apyrimidinic Endonuclease 1 (APE1) (AID 1705;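 also: TAMRA fluorescence gain over two minutes as APE1 cuts a quenched THF abasic duplex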). The essentials: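 Substrate: 50 nM final fluorophore/quencher THF-abasic duplex. Enzyme preincubated with compounds 15 min, RT. Progress derived from fluorescence difference, third minus first kinetic read.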

Test [4] can be described thus: Counterscreen for APE1 Inhibitors: Fluorescent Dye Displacement Validation Assay (AID 1707). Put shortly: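 Counterscreen flags promiscuous DNA binders: compounds displacing ThO from duplex DNA (abasic THF site, 50 nM) reduce 540 nm emission (480 nm excitation). ThO 250 nM final; Tris-HCl pH 7.5 with NaCl, MgCl2 and Tween-20.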
Test [5] concerns the target Endonuclease 4 (Escherichia coli (strain K12)) (UniProt P0A6C1). The experiment in a line: Counterscreen for APE1 Inhibitors: qHTS Validation Assay for Inhibitors of Endonuclease IV (AID 1708). Put shortly:
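Measured as reaction progress, the fluorescence gain between first and third kinetic reads after adding 50 nM TAMRA/BHQ-2 THF duplex to 2 nM enzyme preincubated 15 min with compound; 2 mM MgCl2, pH 7.5.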

Test [6] in a line: qHTS for differential inhibitors of proliferation of Plasmodium falciparum line 7G8 (AID 1815).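 Also: parasite growth measured after three days of incubation.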
Test [7] is described as follows: qHTS for differential inhibitors of proliferation of Plasmodium falciparum line D10 (AID 1877).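 Also: parasites grown with compound for 72 h before DNA staining.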
Test [8] is described as follows: qHTS for differential inhibitors of proliferation of Plasmodium falciparum line Dd2 (AID 1882).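 Also: compound exposure of 72 h on infected erythrocytes; nearly all actives have a fitted effect of over 65% in size.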 As to conditions: Potency: Plasmodium falciparum Dd2 proliferation inhibition. Put shortly:
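RBC culture, 0.3% parasitemia / 2.5% Hct final; cpd added by pin tool in DMSO; 72 h, 37 C, 5% CO2; lysis buffer + SYBR Green I, o/n RT dark; FI 485/535; norm. to artemisinin 0.29 uM and DMSO.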

A short description of test [9]: qHTS for differential inhibitors of proliferation of Plasmodium falciparum line HB3 (AID 1886).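 Also: parasites grown with compound for 72 h before SYBR Green readout.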 As to conditions: Potency: Plasmodium falciparum HB3 proliferation inhibition.
For test [10], the target named is Ferritin light chain (Equus caballus) (UniProt P02791). The experiment in a line: qHTS Validation Assay for Identification of Novel General Anesthetics (AID 2323). Put shortly: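 Normalized fluorescence response, scaled between free 1-AMA and 1-AMA/apoferritin complex, fitted to a four-parameter Hill equation for concentration-effect values. Binding mix: 10 uM horse-spleen apoferritin, 50% saturated 1-AMA in PBS; read 380/535 nm after 10 min.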

The target of test [11] is ATP-dependent DNA helicase Q1 (Homo sapiens) (UniProt P46063). The test can be described thus: qHTS Validation Assay for Inhibitors of RecQ-Like Dna Helicase 1 (RECQ1) (AID 2353). Put shortly: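 RECQ1T1 50 nM; forked duplex (20 bp + 30-nt ss tails) 200 nM, ATP 2 mM final; pH 8.0, 2 mM MgCl2, 2.5 ug/ml poly(dI-dC); 15 min compound preincubation; discontinuous kinetic read over 2 h at RT.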

Test [12] can be described thus: Cytometric Cell-Based qHTS for Inhibitors of the mTORC1 Signaling Pathway in MEF (Tsc2-/-, p53-/-) Cells (AID 2660).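 Also: Tsc2 and p53 null MEFs carrying empty vector with compound for 24 h; percent of cells above a phospho-rpS6 to PI ratio cutoff in each well.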 Put shortly:
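Immunofluorescence qHTS of rpS6 Ser235/236 phosphorylation: MEFs (Tsc2-/-, p53-/-) treated 24 h, 37 C, in DMEM + 10% FBS. Alexa-488 signal normalized to PI count, referenced to rapamycin (7.5 nM) and DMSO; PI cell number recorded for viability.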

Test [13] in a line: High Content Imaging Cell-Based qHTS for Inhibitors of the mTORC1 Signaling Pathway in MEF (Tsc2-/-, p53-/-) Cells (AID 2666).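 Also: percent of cells scored positive for phospho-rpS6 Ser235/236 immunostaining by imaging.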 As to conditions: at 38.3 µM (top of the series). Put shortly: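 Inhibition of rpS6 phosphorylation is measured by immunofluorescence imaging in empty-vector Tsc2-/-, p53-/- mouse embryonic fibroblasts after 24 hrs compound exposure at 37 degree Celsius. Results are reported as % positive cells per well.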

[14] abbreviates: measured here: cell count channel max response.
[15] abbreviates: measured here: lipid channel max response.

Records with an inconclusive call do not appear. Entries that show only a call come without a potency. The source made the active and inactive calls. Unless noted, calls follow the shape of the dose curve; as a rule, active = well fitted curve in the direction sought with a large enough effect; inconclusive = small, poorly fitted or top-dose-only effect, or another doubt; inactive = no such curve, though single readings can be large; an effect the other way counts as inactive or inconclusive.

Sequence of Ferritin light chain (Equus caballus) (P02791 2-175 limits assumed): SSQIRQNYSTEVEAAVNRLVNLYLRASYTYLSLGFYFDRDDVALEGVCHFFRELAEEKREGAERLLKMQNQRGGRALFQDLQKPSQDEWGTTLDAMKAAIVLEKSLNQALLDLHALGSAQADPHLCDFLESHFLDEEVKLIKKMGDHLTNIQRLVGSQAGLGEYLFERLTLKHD
Sequence of ATP-dependent DNA helicase Q1 (Homo sapiens) (P46063 whole entry, looked up): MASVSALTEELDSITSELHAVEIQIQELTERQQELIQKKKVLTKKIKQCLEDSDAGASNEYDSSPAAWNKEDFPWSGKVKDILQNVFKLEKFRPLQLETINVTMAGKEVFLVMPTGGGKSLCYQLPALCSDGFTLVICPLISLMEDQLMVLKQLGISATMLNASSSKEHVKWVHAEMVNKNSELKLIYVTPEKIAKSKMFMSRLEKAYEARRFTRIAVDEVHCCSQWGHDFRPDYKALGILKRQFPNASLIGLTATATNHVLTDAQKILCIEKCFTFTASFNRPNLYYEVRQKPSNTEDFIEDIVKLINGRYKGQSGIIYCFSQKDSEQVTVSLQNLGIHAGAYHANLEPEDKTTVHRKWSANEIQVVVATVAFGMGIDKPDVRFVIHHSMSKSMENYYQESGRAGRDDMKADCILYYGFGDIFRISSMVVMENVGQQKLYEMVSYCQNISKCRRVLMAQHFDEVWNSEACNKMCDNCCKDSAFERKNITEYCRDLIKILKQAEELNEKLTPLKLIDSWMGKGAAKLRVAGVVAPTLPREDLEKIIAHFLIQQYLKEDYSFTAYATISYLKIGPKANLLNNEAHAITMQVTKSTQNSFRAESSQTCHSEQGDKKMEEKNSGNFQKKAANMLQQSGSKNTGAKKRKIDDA
Sequence of DNA repair nuclease/redox regulator APEX1 (Homo sapiens) (P27695 whole entry, looked up): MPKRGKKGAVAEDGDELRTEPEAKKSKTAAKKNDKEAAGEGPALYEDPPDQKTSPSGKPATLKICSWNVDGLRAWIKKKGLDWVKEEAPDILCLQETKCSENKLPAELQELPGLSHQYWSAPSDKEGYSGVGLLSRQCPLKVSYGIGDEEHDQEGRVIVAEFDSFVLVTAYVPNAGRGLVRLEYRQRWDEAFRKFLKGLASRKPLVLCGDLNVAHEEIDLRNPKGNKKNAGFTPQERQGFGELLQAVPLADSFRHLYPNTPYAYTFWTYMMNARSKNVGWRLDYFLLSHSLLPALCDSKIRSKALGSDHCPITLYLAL

On to `OC[C@H]1O[C@@H]2O[C@H]3[C@H](O)[C@@H](O)[C@@H](O[C@H]4[C@H](O)[C@@H](O)[C@@H](O[C@H]5[C@H](O)[C@@H](O)[C@@H](O[C@H]6[C@H](O)[C@@H](O)[C@@H](O[C@H]7[C@H](O)[C@@H](O)[C@@H](O[C@H]1[C@H](O)[C@H]2O)O[C@@H]7CO)O[C@@H]6CO)O[C@@H]5CO)O[C@@H]4CO)O[C@@H]3CO`, for which, in [1], the Potency entry is “inactive”.
On the same count and under the same terms, for `O.O.O.O.O.O.O.O=S(=O)([O-])[O-].[Co+2]` the value was 31.6 µM (active); for `CO/N=C(/C(=O)N[C@@H]1C(=O)N2C(C(=O)O)=C(COC(N)=O)CS[C@H]12)c1ccco1`, “inactive”.
`CC[C@H]1OC(=O)[C@H](C)[C@@H](O[C@H]2C[C@@](C)(OC)[C@@H](O)[C@H](C)O2)[C@H](C)[C@@H](O[C@@H]2O[C@H](C)C[C@H](N(C)C)[C@H]2O)[C@](C)(O)C[C@@H](C)CN(C)[C@H](C)[C@@H](O)[C@]1(C)O`: the Potency result in [1] was “inactive”.
In the case of `Oc1ccc(/C=C/c2cc(O)cc(O)c2)cc1`, in test [2], the activity change, negative = inhibition was 25.3% (inactive). The max response was -23.2% in test [2] (setting [14]) and 2.31% in test [2] (setting [15]). The compound was called inactive in test [3], in [4], in test [5], in test [7], in [10] and in test [11]. Moreover, the result in test [12] and in test [13] was inactive. In addition, the Potency entry in [6], in test [8] and in [9] was “inactive” throughout.
Turning to `O=c1n(CC2CO2)c(=O)n(CC2CO2)c(=O)n1CC1CO1` (centres undefined), in test [1], the Potency result was “inactive”.
Same read-out and setting: the same measure for `Cc1ncc[nH]1`: “inactive”.
On the same count and under the same terms, for `C[C@H](CCC(=O)O)[C@H]1CC[C@H]2[C@@H]3[C@H](O)C[C@@H]4C[C@H](O)CC[C@]4(C)[C@H]3C[C@H](O)[C@]12C` the value was “inactive”; for `CC1=CCC2CC1C2(C)C` (centres undefined), “inactive”.
In the case of `Cc1ccc(S(=O)(=O)O)cc1C`, in test [1], the Potency result was “inactive”.
The same measure, in the same setting: for `O=P(O)(O)O` the value was “inactive”.
`Nc1ncnc2c1ncn2[C@H]1CC[C@@H](CO)O1`: the activity change, negative = inhibition in test [2] was 1.8% (inactive). In addition, the max response in test [2] (setting [14]) was 3.29%; in [2] (setting [15]) it was 6.18%. The Potency entry in [1] was “inactive”.
Regarding `NCCN`, in test [1], the Potency result is “inactive”.
As to `[O-][N+](=Nc1ccccc1)c1ccccc1`, the Potency entry in test [1] is “inactive”.
Turning to `CC(C)O`, the Potency result in test [1] is “inactive”.
On the same count and under the same terms, the same measure for `CC(C)(C)CC(C)(C)c1ccc(OCCO)cc1`: “inactive”; for `OCc1ccccc1`: “inactive”; for `CCCCC`: “inactive”.
On the same count and under the same terms, for `OB(O)O` the value was “inactive”.
Regarding `Nc1nccs1`, in test [2], the activity change, negative = inhibition was 6.96% (inactive). Also, the max response is -1.03% in [2] (setting [14]) and 14.6% in [2] (setting [15]). Further, in [1], the Potency entry is “inactive”.
For `NC(N)=O`, in test [2], the activity change, negative = inhibition was 6.91% (inactive). In addition, the values for the max response in [2] (setting [14]) and in test [2] (setting [15]) were 16.8% and 28%, respectively. The Potency result in [1] is “inactive”.
As to `ClC(Cl)Cl`, in [1], the Potency entry was “inactive”.
